Results filed as inconclusive are left out. Entries that show only a call come without a potency. Activity calls are given as the source filed them. Unless noted, calls come from the whole dose curve.
Key:
[1] = Nuclear factor erythroid 2-related factor 2/antioxidant responsive element (Nrf2/ARE) small molecule agonists: qHTS cell viability counter screen in human keratinocytes (AID 1919968; active = well fitted curve in the direction sought with a large enough effect in the repeat runs; an effect the other way counts as inactive or inconclusive; note: nearly all actives have a fitted effect of over 55% in size)
Outline: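 Cytotoxicity was multiplexed with the Nrf2/ARE luciferase assay in the same wells. Stably transfected HaCaT keratinocytes were treated with test compounds for 23 h at 37 C. Cell viability was then measured by CellTiter-Fluor fluorescence.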

[2] = Nuclear factor erythroid 2-related factor 2/antioxidant responsive element (Nrf2/ARE) small molecule agonists: luciferase reporter gene qHTS assay in human keratinocytes (AID 1919969); note: nearly all actives have a fitted effect of over 35% in size
[3] = target: KiSS-1 receptor (Homo sapiens) (UniProt Q969F8); assay: Human kisspeptin (KISS1R) small molecule agonists, calcium flux assay in KISS1R-HEK293 cells (AID 1920064; active = well fitted curve in the direction sought with a large enough effect in the repeat runs; an effect the other way counts as inactive or inconclusive)
KiSS-1 receptor (Homo sapiens), sequence (Q969F8 whole entry, looked up): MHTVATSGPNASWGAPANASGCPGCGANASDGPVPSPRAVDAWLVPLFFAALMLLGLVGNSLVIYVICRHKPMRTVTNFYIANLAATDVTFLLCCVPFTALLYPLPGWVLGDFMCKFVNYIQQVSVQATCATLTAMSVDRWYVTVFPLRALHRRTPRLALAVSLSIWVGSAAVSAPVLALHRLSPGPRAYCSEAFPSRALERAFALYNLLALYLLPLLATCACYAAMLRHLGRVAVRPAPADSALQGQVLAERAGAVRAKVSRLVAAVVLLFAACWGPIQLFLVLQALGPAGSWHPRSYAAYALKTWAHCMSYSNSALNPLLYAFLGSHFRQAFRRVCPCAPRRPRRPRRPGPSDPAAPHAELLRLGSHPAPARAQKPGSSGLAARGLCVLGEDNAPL
Outline: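 Agonist activity is monitored as intracellular calcium rise in engineered HEK293 cells carrying human KISS1R. Cells are dye-loaded for 1 h at 37 C before compound addition, and fluorescence is recorded for 3 min.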

[4] = G protein-coupled receptor (GPCR) small molecule agonists, calcium flux assay: HEK293 wild type cell line counter screen (AID 1920065)
Outline: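 Seed cells, incubate 18 h (37 C, 5% CO2); add calcium dye, 1 h at 37 C; pin-transfer compounds, ATP control or DMSO; read fluorescence 480/540 nm each second for 3 min.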

[5] = p53 small molecule agonists, cell-based qHTS assay with human liver microsomes (AID 1963577)
Outline: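 p53RE-bla reporter cells were pre-incubated 5 h at 37 C, then treated with compounds plus human liver microsomes (0.5 mg/mL final) and NADPH (0.5 mg/mL final) for 16 h at 37 C. Beta-lactamase activity was read by LiveBLAzer fluorescence after 2 h at room temperature.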

[6] = p53 small molecule agonists, cell-based qHTS assay with rat liver microsomes (AID 1963578)
Outline: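 p53RE-bla cells were exposed to compounds together with rat liver microsomes (0.5 mg/mL final) and NADPH (0.5 mg/mL final) for 16 h at 37 C, then read by LiveBLAzer beta-lactamase fluorescence after 2 h at room temperature.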

[7] = p53 small molecule agonists, cell-based qHTS assay with human liver microsomes: qHTS cell viability counter screen (AID 1963579); note: nearly all actives have a fitted effect of over 45% in size
Outline: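 p53RE-bla cells (4,000/well) were pre-incubated 5 h at 37 C, then given compounds in DMSO plus human liver microsomes (0.5 mg/mL final) and NADPH (0.5 mg/mL final) for 16 h at 37 C. Viability was read by CellTiter-Glo luminescence.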

[8] = p53 small molecule agonists, cell-based qHTS assay with rat liver microsomes: qHTS cell viability counter screen (AID 1963580); note: nearly all actives have a fitted effect of over 45% in size
Outline: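 Counter screen for cytotoxicity under metabolic activation: rat liver microsomes and NADPH, 0.5 mg/mL final each, added with compounds to p53RE-bla HCT-116 cells; 16 h at 37 C, then ATP luminescence read.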

[9] = p53 small molecule agonists, cell-based qHTS assay: qHTS cell viability counter screen (AID 1963581); note: nearly all actives have a fitted effect of over 45% in size
Outline: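 Viability was counter-screened in parallel with the p53 agonist reporter by measuring intracellular ATP luminescence in the same HCT-116 p53RE-bla wells after 16 h compound treatment at 37 C.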

[10] = p53 small molecule agonists, cell-based qHTS assay (AID 1963582; active = well fitted activation curve with a large enough effect in the signal ratio in the repeat runs, not every such curve was filed as active; the % refers to the signal ratio)
Outline: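 Cells carrying a p53-responsive bla reporter are treated with test compounds for 16 h at 37 C; beta-lactamase activity is then detected with LiveBLAzer B/G FRET substrate after 2 h at room temperature.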

[11] = target: 5-hydroxytryptamine receptor 2A (Homo sapiens) (UniProt P28223); assay: 5-hydroxytryptamine receptor 2A (HTR2A) small molecule antagonists, cell-based qHTS assay (AID 1963586); note: nearly all actives have a fitted effect of over 45% in size; note: potency is the fitted concentration of half-maximal effect
5-hydroxytryptamine receptor 2A (Homo sapiens), sequence (P28223 whole entry, looked up): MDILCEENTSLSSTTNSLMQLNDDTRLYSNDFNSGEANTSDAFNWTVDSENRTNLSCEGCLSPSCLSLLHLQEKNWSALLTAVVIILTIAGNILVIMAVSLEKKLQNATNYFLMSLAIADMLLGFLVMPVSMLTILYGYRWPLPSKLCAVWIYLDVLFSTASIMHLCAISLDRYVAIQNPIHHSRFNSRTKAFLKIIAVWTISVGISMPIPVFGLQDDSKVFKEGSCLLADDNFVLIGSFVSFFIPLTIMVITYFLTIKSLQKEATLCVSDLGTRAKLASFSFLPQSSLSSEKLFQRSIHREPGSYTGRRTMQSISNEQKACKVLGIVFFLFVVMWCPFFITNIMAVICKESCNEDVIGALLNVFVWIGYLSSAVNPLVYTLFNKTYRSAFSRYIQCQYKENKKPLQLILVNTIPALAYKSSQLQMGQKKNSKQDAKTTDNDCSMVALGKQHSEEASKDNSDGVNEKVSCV
Outline: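 CHO cells stably expressing human HTR2A were plated for 18 h at 37 C, then loaded with calcium dye for 1 h. Compounds were preincubated 5 min at room temperature before DOI (4 nM solution) was added. Kinetic fluorescence was read for 3 min.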

[12] = target: 5-hydroxytryptamine receptor 2A (Homo sapiens) (UniProt P28223); assay: 5-hydroxytryptamine receptor 2A (HTR2A) small molecule agonists, cell-based qHTS assay (AID 1963587); note: nearly all actives have a fitted effect of over 30% in size
Outline: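 HTR2A-CHO cells, plated 18 h at 37 C/5% CO2, dye-loaded 1 h at 37 C; compounds in DMSO added by pin tool (agonist mode). Intracellular calcium flux read as kinetic fluorescence on FDSS over 2 min at 1 s intervals.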

[13] = target: Muscarinic acetylcholine receptor M1 (Homo sapiens) (UniProt P11229); assay: Cholinergic receptor muscarinic 1 (CHRM1) small molecule antagonists, cell-based qHTS assay (AID 1963588); note: nearly all actives have a fitted effect of over 40% in size
Muscarinic acetylcholine receptor M1 (Homo sapiens), sequence (P11229 whole entry, looked up): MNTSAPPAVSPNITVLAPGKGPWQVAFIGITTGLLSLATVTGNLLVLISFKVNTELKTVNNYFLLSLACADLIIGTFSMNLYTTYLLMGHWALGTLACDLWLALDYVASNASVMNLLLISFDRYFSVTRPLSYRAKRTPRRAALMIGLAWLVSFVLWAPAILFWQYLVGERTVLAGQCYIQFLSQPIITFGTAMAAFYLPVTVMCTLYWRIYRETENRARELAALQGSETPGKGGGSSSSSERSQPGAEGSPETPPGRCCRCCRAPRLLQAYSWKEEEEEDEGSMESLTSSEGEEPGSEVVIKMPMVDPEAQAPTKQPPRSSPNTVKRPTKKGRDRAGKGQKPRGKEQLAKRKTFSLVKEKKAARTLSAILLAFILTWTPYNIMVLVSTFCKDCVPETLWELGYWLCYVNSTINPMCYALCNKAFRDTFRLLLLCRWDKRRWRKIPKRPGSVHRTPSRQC
Outline: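 Compounds were tested at 15 concentrations in three independent runs. Dye-loaded CHRM1-CHO cells were exposed 5 min at room temperature before stimulation by acetylcholine added at 50nM. Intracellular calcium was read kinetically on FDSS for 3 min.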

[14] = target: Muscarinic acetylcholine receptor M1 (Homo sapiens) (UniProt P11229); assay: Cholinergic receptor muscarinic 1 (CHRM1) small molecule agonists, cell-based qHTS assay (AID 1963589); note: nearly all actives have a fitted effect of over 35% in size
Outline: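 Cells were plated and incubated 18 h at 37 C/5% CO2, loaded with calcium dye for 1 h at 37 C, then treated with compounds in DMSO. Fluorescence was recorded kinetically at 1 sec intervals.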

[15] = cAMP Responsive Elements (CRE) small molecule agonists, cell-based qHTS assay (AID 1963590)
Outline: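 Cells carrying a CRE-driven beta-lactamase reporter (HEK 293T) are seeded, incubated overnight (18 h), and treated with test compounds for 3 h at 37 C; reporter activity is then detected with a FRET substrate after 2 h at room temperature.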

[16] = cAMP Responsive Elements (CRE) small molecule antagonists, cell-based qHTS assay (AID 1963591; active = well fitted inhibition curve with a large enough effect in the signal ratio in the repeat runs, not every such curve was filed as active; the % refers to the signal ratio)
Outline: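 Cells (CRE-bla HEK 293T, DMEM with 10% dialyzed FBS and 25 mM HEPES) are seeded and incubated 18 h. Compounds are added with NKH477 agonist at 0.25 uM final for 3 h, then FRET substrate for 2 h.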

[17] = target: Beta-2 adrenergic receptor (Homo sapiens) (UniProt P07550); assay: Adrenergic beta2 receptor (ADRB2) small molecule agonists, cell-based qHTS assay (AID 1963593);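 note: CHO cells stably overexpressing human ADRB2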
Beta-2 adrenergic receptor (Homo sapiens), sequence (P07550 whole entry, looked up): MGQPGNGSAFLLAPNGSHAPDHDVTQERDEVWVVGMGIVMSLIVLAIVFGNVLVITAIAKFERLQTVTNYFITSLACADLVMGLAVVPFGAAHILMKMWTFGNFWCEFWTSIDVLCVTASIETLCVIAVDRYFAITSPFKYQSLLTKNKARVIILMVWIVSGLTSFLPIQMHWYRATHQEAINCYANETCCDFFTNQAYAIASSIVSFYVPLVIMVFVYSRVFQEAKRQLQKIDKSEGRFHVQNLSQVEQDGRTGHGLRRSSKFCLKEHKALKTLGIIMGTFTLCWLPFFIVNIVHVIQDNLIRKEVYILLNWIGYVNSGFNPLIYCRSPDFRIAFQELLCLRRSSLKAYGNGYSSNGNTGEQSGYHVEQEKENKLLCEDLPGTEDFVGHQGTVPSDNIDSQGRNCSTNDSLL
Outline: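 CHO cells stably over-expressing ADRB2 were plated overnight at 37C, then dosed with compounds plus a stimulation mix containing 100uM IBMX and 25uM Ro-20-1724 for 0.5hr at room temperature. cAMP was measured by HTRF competition, 1hr.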

[18] = target: D(2) dopamine receptor (Homo sapiens) (UniProt P14416); assay: Dopamine D2 receptor (DRD2) small molecule agonists, cell-based qHTS assay (AID 1963594); note: nearly all actives have a fitted effect of over 35% in size
D(2) dopamine receptor (Homo sapiens), sequence (P14416 whole entry, looked up): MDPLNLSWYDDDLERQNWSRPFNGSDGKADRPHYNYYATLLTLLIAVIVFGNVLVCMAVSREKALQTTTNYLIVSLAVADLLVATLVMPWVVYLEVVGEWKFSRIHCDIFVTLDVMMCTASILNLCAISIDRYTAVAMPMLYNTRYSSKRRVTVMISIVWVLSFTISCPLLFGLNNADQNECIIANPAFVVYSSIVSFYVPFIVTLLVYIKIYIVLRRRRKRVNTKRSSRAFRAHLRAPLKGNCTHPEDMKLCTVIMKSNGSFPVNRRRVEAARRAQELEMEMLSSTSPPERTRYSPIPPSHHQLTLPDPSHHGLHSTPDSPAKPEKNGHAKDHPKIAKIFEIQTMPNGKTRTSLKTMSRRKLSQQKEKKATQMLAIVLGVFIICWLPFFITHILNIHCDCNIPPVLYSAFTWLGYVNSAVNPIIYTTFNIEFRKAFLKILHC
Outline: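 HEK293 cells stably expressing DRD2 were cultured 24 h at 37 C, then given Ro20-1724 (0.1 mM final) and compounds for 10 min at room temperature. NKH477 (200nM) was then added for 30 min. cAMP was read by HTRF.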

[19] = target: D(2) dopamine receptor (Homo sapiens) (UniProt P14416); assay: Dopamine D2 receptor (DRD2) small molecule antagonists, cell-based qHTS assay (AID 1963595; active = well fitted inhibition curve with a large enough effect in the signal ratio in the repeat runs, with a control signal flat; the % refers to the signal ratio)
Outline: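 Antagonist mode in DRD2-HEK293 cells: after compound addition with 0.1 mM Ro20-1724, cells received quinpirole (12 nM) and NKH477 (200 nM) for 30 min at room temperature; HTRF cAMP read after 1 h detection.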

[20] = target: Beta-2 adrenergic receptor (Homo sapiens) (UniProt P07550); assay: Adrenergic beta2 receptor (ADRB2) small molecule antagonists, cell-based qHTS assay (AID 1963592); note: series mostly up to about 92 µM; nearly all actives have a fitted effect of over 50% in size
Outline: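 Assay format: CHO-ADRB2 cells, 18-20hr seeding at 37C/5% CO2, then compound plus 1nM isoproterenol agonist mix for 0.5hr RT. Homogeneous time-resolved fluorescence cAMP detection after 1hr, expressed as 665/615 nm ratio.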

SMILES	Potency [1]	Potency [2]	Potency [3]	Potency [4]	Potency [5]	Potency [6]	Potency [7]	Potency [8]	Potency [9]	Potency [10]	Potency [11]	Potency [12]	Potency [13]	Potency [14]	Potency [15]	Potency [16]	Potency [17]	Potency [18]	Potency [19]	Potency [20]
CC(=O)NC(Cc1ccccc1)C(=O)O (centres undefined)	inactive	inactive	inactive	inactive	inactive	inactive	inactive	inactive	inactive	inactive	inactive	inactive	inactive	inactive	inactive	inactive	inactive	inactive	inactive	–
CCC(C)C1CCCCC1=O (centres undefined)	inactive	inactive	inactive	inactive	inactive	inactive	inactive	inactive	inactive	inactive	inactive	–	inactive	inactive	inactive	inactive	inactive	inactive	inactive	inactive
O=C(O)CCCCCC(=O)O	inactive	inactive	inactive	inactive	inactive	inactive	inactive	inactive	inactive	inactive	inactive	inactive	–	inactive	inactive	inactive	–	inactive	inactive	inactive
Cc1ccc(N)cc1[N+](=O)[O-]	inactive	inactive	inactive	inactive	inactive	inactive	inactive	inactive	–	–	inactive	inactive	inactive	inactive	inactive	inactive	–	inactive	–	inactive
COC(=O)CC(C(C)=O)C(=O)OC (centres undefined)	inactive	inactive	inactive	inactive	inactive	inactive	inactive	–	inactive	inactive	inactive	inactive	inactive	inactive	inactive	inactive	inactive	–	inactive	inactive
OCCN1CCN(CCCN2c3ccccc3C=Cc3ccccc32)CC1	inactive	inactive	inactive	inactive	inactive	inactive	inactive	inactive	inactive	inactive	16.3 µM (active)	–	inactive	inactive	inactive	inactive	–	inactive	–	inactive
COCCOCCOCCOCCOC	inactive	inactive	inactive	inactive	inactive	inactive	inactive	inactive	inactive	inactive	inactive	inactive	–	inactive	–	inactive	inactive	–	inactive	inactive
